Assay results as given in PubChem BioAssay (NCI).
This is part of a sample that, as a whole, favours compounds with a hit. Of some 79,000 tested, about 15% had one in any assay. No stated cut-off is given here; in the data, active means growth inhibition above about 70%; inactive means the rest.

Columns and labels:
[1] = NCI Yeast Anticancer Drug Screen. Data for the rad50 strain (AID 155);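 further: 0% = growth of vehicle-only cultures of the same strain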; conditions: S. cerevisiae rad50 strain growth inhibition; at 50.0 µM; active compounds read high
Summary of the method: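 Yeast carrying a defined DNA repair defect were exposed to test compounds, and growth was compared with vehicle-treated controls to give percent inhibition.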

[2] = NCI Yeast Anticancer Drug Screen. Data for the mec2-1 strain (AID 157); conditions: S. cerevisiae mec2-1 strain, at 50.0 µM, active compounds read high
Summary of the method: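 Compounds were applied to mec2-1 yeast cells. Their growth was then compared with that of vehicle-treated cultures to give growth inhibition.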

[3] = NCI Yeast Anticancer Drug Screen. Data for the sgs1 mgt1 strain (AID 161);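 further: 0% = growth of cultures given vehicle only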; conditions: S. cerevisiae sgs1 mgt1 strain, at 50.0 µM, active compounds read high
Summary of the method: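 Compounds are added to genetically altered yeast, and growth is compared with cultures given vehicle alone to give percent inhibition.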

[4] = NCI Yeast Anticancer Drug Screen. Data for the cln2 rad14 strain (AID 165);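 further: 0% = growth equal to vehicle treated cultures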; conditions: S. cerevisiae cln2 rad14 strain, at 50.0 µM, active compounds read high
Summary of the method: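 Strain: cln2 rad14 yeast, altered in cell cycle control and DNA damage repair. Read-out: growth inhibition vs vehicle.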

[5] = NCI Yeast Anticancer Drug Screen. Data for the bub3 strain (AID 167); conditions: S. cerevisiae bub3 mutant strain, at 50.0 µM, active compounds read high
Summary of the method: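 Compounds were applied to a genetically altered yeast strain carrying a cell-cycle control defect. Growth inhibition was scored against vehicle-treated controls.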

[6] = NCI Yeast Anticancer Drug Screen. Data for the mlh1 rad18 strain (AID 175); conditions: S. cerevisiae mlh1 rad18 strain growth inhibition; at 50.0 µM; active compounds read high
Summary of the method: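 A repair-deficient yeast strain is exposed to test compound, and growth is scored relative to vehicle-treated controls.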

Measured: growth inhibition

O=[N+]([O-])c1cc(C(F)(F)F)ccc1S(=O)(=O)c1ccccc1
inactive: [1] 40.4% | [2] 8.5% | [3] 8.7% | [4] 13.7% | [5] 14.1% | [6] 17.6%

Brc1nc2c3ccccc3ncn2c1Br
inactive: [1] 45.2% | [2] -3.05% | [3] 21.3% | [4] -4.25% | [5] 1.7% | [6] 23.3%

CC(=O)c1cc2ccccc2o1
inactive: [1] 17.6% | [2] 1.4% | [3] -4% | [4] 0.05% | [5] -6.7% | [6] 4.6%

CCCC(=O)Nc1cc(C(=O)O)cc([N+](=O)[O-])c1
inactive: [1] 2.05% | [2] -15.6% | [3] 4.8% | [4] -26.2% | [5] 22.5% | [6] -4.45%

COc1cc2c(cc1OC)C1c3cc(OC)c(OC)cc3CC(=O)N1CC2 (centres undefined)
inactive: [1] 17.6% | [2] 7.1% | [3] 38.5% | [4] 19.3% | [5] 24.5% | [6] 37.6%

Cc1c2n(c(=O)[nH]c1=O)C1OC(CO)C(N=[N+]=[N-])C1O2 (centres undefined)
inactive: [1] -5.5% | [2] -15.9% | [3] -42% | [4] -12.3% | [5] -39.2% | [6] -32.2%

O=C(O)/C=C/C(=O)Nc1ccccc1NC(=O)/C=C/C(=O)O
inactive: [1] 15.2% | [2] 16.2% | [3] 31.2% | [4] 27.8% | [5] 19.9% | [6] -1.9%

O/N=C1/CCCCC1NO (centres undefined)
inactive: [1] -17.9% | [2] -22.9% | [3] -32.2% | [4] 15.7% | [5] -10.8% | [6] -19.7%

CCCCCCCCCCCCCCCCOc1ccc(-c2cc(=O)n(C)n2C)cc1
inactive: [1] 6% | [2] -18.6% | [3] -19.1% | [4] -8.45% | [5] -2.9% | [6] -4.05%

CC(N)C(C)(C)O (centres undefined)
inactive: [1] -2.1% | [2] -13.7% | [3] 1.7% | [4] -12.8% | [5] 6.2% | [6] 0.05%

C=C1CC(C)(Cn2cnc3c(N)ncnc32)OC1=O (centres undefined)
inactive: [1] 9% | [2] 10.6% | [3] 9.05% | [4] 20.1% | [5] 16.7% | [6] 21.1%

COc1ccc(COC(=O)NNC(=O)C2CSC(c3ccccc3)N2C(C)=O)cc1 (centres undefined)
inactive: [1] -23.4% | [2] 6.75% | [3] -15.8% | [4] 3.4% | [5] -8.9% | [6] -10.3%

C(=N\OCCc1ccccc1)/c1ccccn1
inactive: [1] -14.7% | [2] -33.1% | [3] -8.95% | [4] -25.3% | [5] 9.7% | [6] 4%

C(#CCN1CCOCC1)CCCN1CCOCC1
inactive: [1] 1.2% | [2] -38.7% | [3] -2.45% | [4] -17.4% | [5] -15.2% | [6] 10.2%

COC(=O)/C=C/c1ccc(OC(C)=O)c(OC)c1
inactive: [1] -1.9% | [2] 3.55% | [3] -13.6% | [4] -19.1% | [5] 16.6% | [6] -4.9%

Cc1ccc(NC(=O)Nc2ccc(C)cc2)cc1
inactive: [1] 0.7% | [2] -14.9% | [3] -12.8% | [4] -9.25% | [5] -2.3% | [6] -18.1%

CCOC(=N)CC(=O)Nc1ccccc1
inactive: [1] 4.45% | [2] 1.1% | [3] 1.65% | [4] -1.6% | [5] 3.6% | [6] 2.35%

NC(=O)N/N=C/c1ccccc1O
inactive: [1] 28.8% | [2] 11.2% | [3] 15% | [4] 5.95% | [5] -1.2% | [6] 6.75%

O=C1CC(NC(=O)C(F)(F)F)c2c1csc2Br (centres undefined)
inactive: [1] -20.6% | [2] -2.55% | [3] -9.1% | [4] -12.6% | [5] -11% | [6] 20.2%
